High-throughput results (PubChem BioAssay)
The list is not random: actives were taken first. Their share in the collection is about 3.8%.
ADAM17 inh: inhibitors of human ADAM17; inhibition, % at 6.95 µM; AID 720648; recombinant ADAM17, EDANS/DABCYL FRET peptide cleavage; 370,000 compounds, 0.83% hits; P78536;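 active = inhibition above the mean of compounds lying between control limits plus 3 SD, set per campaign, cut at about 8.5% in these data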;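 also: 0% = DMSO-only wells as the low control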
Target sequence (P78536 215-824 limits assumed): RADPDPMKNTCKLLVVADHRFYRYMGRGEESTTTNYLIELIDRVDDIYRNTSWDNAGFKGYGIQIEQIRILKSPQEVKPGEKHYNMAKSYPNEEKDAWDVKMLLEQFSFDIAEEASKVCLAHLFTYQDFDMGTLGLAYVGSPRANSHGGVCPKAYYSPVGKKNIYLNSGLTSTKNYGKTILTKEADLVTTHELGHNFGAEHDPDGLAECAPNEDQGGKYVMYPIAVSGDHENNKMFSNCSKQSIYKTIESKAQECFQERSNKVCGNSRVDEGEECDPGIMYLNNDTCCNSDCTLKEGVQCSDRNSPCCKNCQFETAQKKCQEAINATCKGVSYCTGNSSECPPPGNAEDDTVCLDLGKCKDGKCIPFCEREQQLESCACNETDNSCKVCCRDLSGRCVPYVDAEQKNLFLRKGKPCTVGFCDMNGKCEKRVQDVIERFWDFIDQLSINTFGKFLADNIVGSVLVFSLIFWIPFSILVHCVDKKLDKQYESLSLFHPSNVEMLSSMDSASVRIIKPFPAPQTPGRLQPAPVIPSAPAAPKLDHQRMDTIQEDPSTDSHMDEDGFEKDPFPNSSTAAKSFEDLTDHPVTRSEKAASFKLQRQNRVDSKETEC
ADAM10 inh: inhibitors of human ADAM10; inhibition, % at 7 µM; AID 720582; recombinant ADAM10, EDANS/DABCYL FRET peptide cleavage, 3 h; 370,000 compounds, 0.62% hits;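 active = inhibition above a per-campaign cutoff equal to the mean of compounds falling between control-based bounds plus 3 SD, cut at about 20% in these data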;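 also: 0% = DMSO wells while the 100% control is not disclosed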
proKLK7 act: activates the human kallikrein-7 zymogen; purified proKLK7, EDANS-DABCYL substrate fluorescence; 100% is mature enzyme control, 0% vehicle; 370,000 compounds, 0.9% hits; P49862; activation, % at 7 µM;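 active = activation above the mean of all tested compounds plus 3 SD, computed per campaign excluding outliers beyond control limits, cut at about 13% in these data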
Ecoli rRNA inh: selective bacterial rRNA inhibition in E. coli; E. coli WT GFP vs humanized-ribosome RFP mutants, fluorescence, 24 h; hits give low values; DMSO median 0, no signal -100; GFP signal change (wild-type ribosome), % (no concentration beside the values); 350,000 compounds, 1.6% hits; AID 720706;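 active = significant combined selectivity score with lowered wild-type GFP, culture density cut under 30%, mutant RFP and density less affected; inactive = any of these conditions unmet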
FGF22 binding-1: binders of recombinant human FGF22 by thermal shift; 340,000 compounds, 1.5% hits; SYPRO orange fluorescence; percent of sucrose octasulfate shift, DMSO zero; activity (Tm shift, normalised), % at 9.99 µM; Q9HCT0;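 active = mean Tm shift, scaled 0 neutral to 100 positive control, at about 1.3% or above, every replicate too, limit read from the data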
FGF22 binding-2: binds human FGF22 shifting its melting temperature | shares compounds with FGF22 binding-1 | recombinant FGF22 thermal shift, SYPRO orange fluorescence | thermal shift activity, °C (ΔTm) at 38 µM | 1,000 compounds, 2% hits | AID 720646;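 active = fitted rise in melting shift crosses a set limit at or below the top valid dose tested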
FGF22 TSA DP: binders of human FGF22 by thermal shift; shares compounds with FGF22 binding-1; Thermal shift assay, SYPRO orange, melting temperature shift; Tm shift (activity), % at 38 µM; 50 tested, under 10 active; AID 743017;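 active = compounds whose fitted dose curve of melting temperature shift rises past a set threshold within the tested doses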
TSA no protein: counter-screen for FGF22 binders: compound-only thermal shift, no protein; shares compounds with FGF22 binding-1; compound-only SYPRO orange thermal shift counter-screen; 1,000 compounds, 2% hits; AID 743019; AC50, µM (top dose mostly 38 µM);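 active = rising signal whose fitted curve reaches the 0.54 level within the top valid dose, showing a melting point, actives reach about 13 µM in these data; inactive = the rest, including activity in the opposite direction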; also: value is where the raw curve crosses a fixed level and not half-maximal
Active calls of the source: *; i = inactive; . = no result shown; ! = a repeat was not active; [ ] = another dose, or the depositor's remark.

SMILES	ADAM17 inh	ADAM10 inh	proKLK7 act	Ecoli rRNA inh	FGF22 binding-1	FGF22 binding-2	TSA no protein	others
CC1CC2(C)Oc3ccccc3C3OCC1(CO)C(C)C32 (stereo unspecified)	0	8	1	1	.	.	.
O=C(NCC1CCOCC1)c1ccc2nc(Cc3cccc(Cl)c3)oc2c1	-4	-4	0	1	1.4*	0.33	i
O=C(C[C@H]1CC[C@H]2[C@@H](COC[C@H](O)CN2C(=O)Nc2ccc(Cl)c(Cl)c2)O1)NCc1ccc(F)cc1	.	.	.	-58	-1	.	.
Cc1cc(-c2ccccc2)nc(N(C)C)c1S(C)(=O)=O	-4	-10	0	-26	0	.	.
COc1ccccc1NC(=O)N[C@@H]1CC[C@H](CC(=O)N[C@@H](C)c2ccccc2)O[C@@H]1CO	.	.	.	-3	0	.	.
Cc1ccc(C(=O)N2c3ccccc3NC(=O)C2C)cc1 (stereo unspecified)	-8	-17	0	6	0	.	.
C/C(=N\NC(=O)CNC(=O)c1ccncc1)c1ccc(C)cc1	1	-4	0	12	1.6*	0.043	i
CCOC(=O)[C@@H]1[C@H]2COc3cc(OC)ccc3[C@H]2N2C(=O)N(c3ccc(C)cc3)C(=O)[C@]12C	0	8	0	0	1.6*	0.055	i
CCN(CC)c1ccc(N=Cc2ccc([N+](=O)[O-])o2)cc1	7	12	-1	.	0	.	.
CCCC(=O)Oc1ccc(N(C(=O)CCC)S(=O)(=O)c2cccs2)cc1	2	3	0	-3	43*	.	.
CCNC(=O)C[C@@H]1CC[C@H]2[C@H](COc3ccc(NC(=O)Nc4ccc(Cl)cc4)cc3C(=O)N2C)O1	.	.	.	-4	1.2*	-0.09	i	FGF22 TSA DP=0
CCc1nnc(NS(=O)(=O)c2ccc(NC(=S)NC(=O)/C=C/c3ccc([N+](=O)[O-])cc3)cc2)s1	-3	6	0	6	2.5*	-0.005	i
C/C=C/c1ccc([C@H]2[C@@H](CN(C)C(C)=O)N(C(=O)NCCC)[C@H]2CO)cc1	.	.	.	6	1	.	.
Cc1noc(C)c1NC(=O)Nc1cccc2c1O[C@H](CN(C)Cc1ccc(C(=O)Nc3ccccc3N)cc1)[C@@H](C)CN([C@@H](C)CO)C2=O	.	.	.	4	0	.	.
O=C(O)c1ccc2nc(-c3ccccc3)sc2c1	-2	-6	0	.	.	.	.
CCN1C(=O)c2cccc3c(S(=O)(=O)NCc4ccco4)ccc1c23	-56	-175	3	.	.	.	.
O=C(CC1CC1)N1CC(=O)N2[C@H](CO)[C@@H](c3ccc(C#Cc4ccccc4)cc3)[C@@H]2C1	.	.	.	-59	.	.	.
O=S(=O)(c1cccc(C(F)(F)F)c1)N1CCN(C(=S)NCc2ccco2)CC1	2	-3	0	.	.	.	.
C/C=C/c1ccccc1[C@@H]1[C@@H](C#N)N(C(C)=O)[C@@H]1CO	.	.	.	2	1.3*	-0.004[42 µM]	i
CCCCNC(=O)c1onc(CSc2ccc(C(C)C)cc2)c1C(=O)O	-2	1	0	-51	1.5*	-0.034	i
FC(F)(F)c1ccc(/C=N/N2CCN(Cc3cccc4ccccc34)CC2)cc1	-3	1	0	.	.	.	.
Cc1cccc(C)c1OCC(=O)NCc1ccccc1	-1	6	0	-5	0	.	.
O=C(NC1CCCCC1)N1CC(=O)N2[C@H](C1)[C@@H](c1ccc(-c3cccc(F)c3)cc1)[C@@H]2CO	.	.	.	-35	2.3*	-0.042	i
COc1ccc2c3c(n(C)c2c1)[C@H](CO)N(C(C)=O)CC31CCN(C(=O)C2CC2)CC1	.	.	.	0	0	.	.
COC(=O)C[C@H]1C[C@H]2c3cc(NC(=O)Nc4ccc(F)cc4)ccc3O[C@H]2[C@H](CO)O1	.	.	.	1	0	.	.
SMILES	ADAM17 inh	ADAM10 inh	proKLK7 act	Ecoli rRNA inh	FGF22 binding-1	FGF22 binding-2	TSA no protein	others
CC1(Cc2ccccc2Cl)C(=O)Nc2c(Cl)cccc21 (stereo unspecified)	1	11	0	-65	0	.	.
Cc1cc2ccccc2nc1-c1ccccc1F	-4	-5	1	-16*	0	.	.
COc1ccc(NS(=O)(=O)c2cc(N=Nc3c(O)[nH]c(=O)[nH]c3=O)ccc2Cl)cc1	2	1	0	5	1.4*	-0.08	i
Cc1nn(-c2ccccc2)c(C)c1/C=N/NC(=O)c1cc(-c2cccs2)[nH]n1	-2	1	1	-38	1.6*	-0.17	i
COc1cc(NC(=O)c2cnc(N)o2)cc(C(=O)Nc2cccc(C(F)(F)F)c2)c1	7	-4	0	-61	2.2*!	0.14	i
COc1ccc2c(/C=N/NS(=O)(=O)c3ccc(C)cc3)c[nH]c2c1	-2	0	-1	0	2.7*	-0.21	i
CN(c1ccccc1)S(=O)(=O)c1cccc(C(=O)NC2CCCC2)c1	-3	-11	0	-20	0	.	.
CC(C)NC(=O)Nc1ccc2c(c1)C(=O)N(C)C[C@H](C)[C@@H](CN(C)S(C)(=O)=O)O2	.	.	.	0	.	.	.
CCOC(=O)C1C(=O)C=C(c2cccs2)CC1c1ccccc1C (stereo unspecified)	3	-3	1	.	.	.	.
CCN(C(=O)COC(=O)c1ccc(Cl)c(S(=O)(=O)N2CCCCC2)c1)C1CCS(=O)(=O)C1 (stereo unspecified)	-2	3	0	1	0	.	.
N#Cc1ccc(NC(=O)Nc2cccc(C#N)c2)cc1	-2	11	1	-30	1.9*	.	6.4µM*
FC(F)(F)CN1C[C@@H]2C(c3ccccc3)[C@H](C1)N2CC(F)(F)F (stereo partly specified)	.	.	.	2	.	.	.
O=C(Nc1ccccc1)N1C[C@H]2[C@@H](c3ccccc31)[C@@H](CO)N2C(=O)c1ccncc1	.	.	.	3	1.4*	-0.096[42 µM]	i
CCC(=O)c1ccc(OCC(=O)OCC(=O)c2cc(C)n(CC3CCCO3)c2C)cc1 (stereo unspecified)	-5	-9	-1	12	-1	.	.
CCOc1ccc(N2C(=O)C(CC(=O)Nc3ccccc3)N(Cc3ccccn3)C2=S)cc1 (stereo unspecified)	2	9	0	-12	1.5*	0.58	i
